Compounds with a hit are over-represented: about 1.6% of the library has one in this group of screens.
KCNQ2 inh – KCNQ2 (rat) channel inhibition. O88943. B-score at 10 µM. hit rate 1.1% among 310,000. CHO-K1 KCNQ2, FluxOR thallium flux, 20 min; active compounds read low;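 active means fluorescence ratio B-score at most minus 3 library SDs, with starting brightness B-score within 2 library SDs, cut at about -5.5 in these data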
Target sequence (O88943 whole entry, looked up): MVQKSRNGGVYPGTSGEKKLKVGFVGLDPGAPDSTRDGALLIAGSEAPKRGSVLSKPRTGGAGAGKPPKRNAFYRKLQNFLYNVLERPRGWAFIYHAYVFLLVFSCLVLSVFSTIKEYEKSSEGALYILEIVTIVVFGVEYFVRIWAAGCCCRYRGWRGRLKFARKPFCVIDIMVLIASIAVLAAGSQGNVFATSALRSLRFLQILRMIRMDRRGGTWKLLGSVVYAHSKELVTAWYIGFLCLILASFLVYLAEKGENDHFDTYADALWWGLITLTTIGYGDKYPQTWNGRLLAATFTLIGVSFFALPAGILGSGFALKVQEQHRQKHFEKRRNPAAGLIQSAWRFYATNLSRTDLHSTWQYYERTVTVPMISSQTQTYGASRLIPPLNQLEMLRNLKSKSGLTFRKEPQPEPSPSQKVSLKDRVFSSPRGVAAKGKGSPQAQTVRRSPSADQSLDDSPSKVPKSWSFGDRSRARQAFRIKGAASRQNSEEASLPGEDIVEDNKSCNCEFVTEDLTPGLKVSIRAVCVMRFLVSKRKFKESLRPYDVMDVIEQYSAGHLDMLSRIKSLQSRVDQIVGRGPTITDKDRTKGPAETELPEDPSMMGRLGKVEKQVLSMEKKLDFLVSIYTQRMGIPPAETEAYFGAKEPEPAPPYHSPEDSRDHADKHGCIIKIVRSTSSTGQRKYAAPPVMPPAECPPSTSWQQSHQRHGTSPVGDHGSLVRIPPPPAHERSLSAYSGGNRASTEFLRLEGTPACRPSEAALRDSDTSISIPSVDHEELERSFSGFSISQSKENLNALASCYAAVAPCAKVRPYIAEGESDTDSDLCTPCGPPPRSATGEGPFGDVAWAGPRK
KCNQ2 pot – KCNQ2 (rat) channel potentiation; O88943; CHO-K1 KCNQ2, FluxOR thallium flux fluorescence; active compounds read high; B-score at 10 µM; hit rate 0.54% among 310,000; AID 2239;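 active means fluorescence ratio B-score at least 3 SD of library B-scores, with initial fluorescence B-score within 3 of them, cut at about 5.3 in these data; same plate scores as AID 2156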;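 further: B-score of peak minus minimum over baseline fluorescence ratio after K+ and Tl+ stimulus; positive B-score means potentiation of KCNQ2 with more thallium influx and brighter signal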
Kir21 confirm – confirmation of mouse Kir2.1 potassium channel inhibitors; shares compounds with KCNQ2 pot; Kir2.1-expressing cells, FluxOR thallium flux fluorescence; active compounds read low; hit rate 41% among 2,300; Tl flux remaining, % of negative control (active compounds read low), % at 10 µM;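 active means Primary-screen hit whose thallium flux fell at least 3 control SD below untreated wells in both duplicates, with normal baseline fluorescence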;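 further: 0% = blank wells without stimulus and 100% = stimulated no-compound controls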
HEK293 Tl flux – counter-screen for Kir2.1 inhibitors: effect in parental HEK293 cells. shares compounds with KCNQ2 pot. FluxOR thallium flux fluorescence; 0% = unstimulated blank wells. FluxOR signal as % of negative control (100 = no effect), % at 10 µM. hit rate 19% among 2,300;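 active means dye signal at least 3 control SD above or below untreated wells in both duplicates, raw fluorescence within 3, either direction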;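 further: percent is based on the flux ratio of peak minus minimum fluorescence over baseline F0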
CHO-K1 Tl ctr – alters thallium flux in parental CHO-K1 cells, KCNQ2 counter-screen | shares compounds with KCNQ2 pot | FluxOR thallium flux fluorescence; zero = vehicle mean+3SD, 100% = vehicle-minus-blank window | AID 2282 | hit rate 43% among 1,200 | activity increase over 3SD of controls, % at 10 µM;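 active means signal rise of at least 3 SD above the untreated control mean, in both duplicate wells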;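 further: counter screen of KCNQ2 potentiator hits so any rise reflects channel-independent effects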
KCNQ1 pot spec – selectivity of KCNQ2 potentiators: effect on human KCNQ1 | shares compounds with KCNQ2 pot | CHO KCNQ1 stable, FluxOR thallium flux fluorescence; beyond 3SD, as % of vehicle-control signal | activation over 3SD threshold, % at 10 µM | hit rate 28% among 1,200 | AID 2283;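 active means fluorescence ratio rise of at least 3 SD of vehicle wells above their mean, in both replicate wells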;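 further: 0% = vehicle mean plus 3 SD and 100% = vehicle minus unstimulated blank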
KCNQ2 pot confirm – confirmation of rat KCNQ2 potassium channel potentiators; shares compounds with KCNQ2 pot; CHO-KCNQ2 cells, FluxOR thallium flux fluorescence; potentiation, less the hit threshold, % at 10 µM; hit rate 68% among 1,200; AID 2287;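 active means fluorescence ratio rising 3 SD or more over the vehicle control mean in both replicates, plus primary screen hit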;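 further: peak minus minimum thallium fluorescence divided by baseline after K/Tl stimulus; 0% = vehicle mean plus 3 SD and 100% = vehicle minus unstimulated blank difference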
Kir21 spec – tests whether KCNQ2 potentiators also affect mouse Kir2.1. shares compounds with KCNQ2 pot. HEK293 Kir2.1, FluxOR thallium flux fluorescence. activity over 3SD threshold, % at 10 µM. hit rate 2% among 1,200;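 active means fluorescence ratio rise of at least 3 SD above the vehicle-control mean, seen in both replicates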;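 further: 0% = vehicle mean plus 3 SD and 100% = vehicle minus no-stimulus blank window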
KCNQ2 W236L MoA – potentiates the retigabine-insensitive rat KCNQ2 W236L mutant channel; CHO KCNQ2-W236L, automated patch clamp current; hit rate 10% among 940; current increase over 3SD of negative controls (%), active compounds read high, % at 25 µM; shares compounds with KCNQ2 pot;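 active means current increase at least 3 SD of the untreated controls above them in both duplicate recordings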
An asterisk follows results filed as active; i = inactive; · = no result given.

SMILES	KCNQ2 inh	KCNQ2 pot	Kir21 confirm	HEK293 Tl flux	CHO-K1 Tl ctr	KCNQ1 pot spec	KCNQ2 pot confirm	Kir21 spec	others
O=C(NCc1cccc(C(F)(F)F)c1)C1CC(c2ccccc2C(F)(F)F)=NO1 (centres undefined)	i	·	·	·	·	·	·	·
O=C(Nc1cccnc1)Nc1cccc(F)c1	i	6.7*	i	i	2.5*	7.3*	16*	-21	KCNQ2 W236L MoA=18%*
NS(=O)(=O)c1ccc(CCNS(=O)(=O)c2cccc3nsnc23)cc1	i	·	·	·	·	·	·	·
O=c1c2ccccc2nc(SCc2ccc([N+](=O)[O-])cc2)n1-c1ccccc1	i	·	·	·	·	·	·	·
O=C(NC1CCN(c2ncccn2)CC1)c1ccccc1F	i	0.78	·	·	·	·	·	·
O=C(CNC(c1ccccc1)c1ccccc1)Nc1ccccc1F	i	·	·	·	·	·	·	·
O=C(Nc1ccc(F)cc1)c1ccc(CSc2ccc(Cl)cc2)o1	i	7.2*	i	i	2.2*	90*	-9	-44	KCNQ2 W236L MoA=i
S=c1nc(NCCc2ccccc2Cl)c2ccccc2[nH]1	i	·	·	·	·	·	·	·
O=C1C(c2ccc(F)cc2)N(C2CCCCC2)C(=O)CN1C1CCCC1 (centres undefined)	i	·	·	·	·	·	·	·
CCCC(=O)OCCNc1cc(Sc2nccn2C)c2nonc2c1[N+](=O)[O-]	i	·	70%*	i	·	·	·	·
O=C(NC(=S)NCc1ccccc1)c1ccc(Br)o1	i	13*	i	330%*	-11	-19	53*	-31	KCNQ2 W236L MoA=i
CCOc1cc(/C=N/NC(=O)c2ccncc2)cc(Cl)c1OS(C)(=O)=O	i	0.05	·	·	·	·	·	·
COc1ccc(OC)c(N2CC(O)(c3ccccc3)[N+]3=C2SCCC3)c1 (centres undefined)	i	·	·	·	·	·	·	·
CC(=O)Nc1ccc(/C=N/N2C(=O)NC(C)(c3ccc(OC(F)F)cc3)C2=O)cc1 (centres undefined)	i	18*	i	i	-27	11*	24*	-25	KCNQ2 W236L MoA=i
c1ccc(N2CCN(CC3CCCCC3)CC2)cc1	i	0.85	·	·	·	·	·	·
Cn1ncc2c(O/N=C(\N)c3ccc(C(C)(C)C)cc3)ncnc21	i	6.2*	i	i	47*	-1	6.1*	-36	KCNQ2 W236L MoA=i
COc1cccc(-c2c3c([nH]c(=O)c2C#N)CCc2cc(OC)ccc2-3)c1	i	1.4	·	·	·	·	·	·
CN(Cc1ccc(F)cc1)C(=O)C(c1ccccc1)c1ccccc1	i	·	·	·	·	·	·	·
Cc1cc(O)c(C(C[N+](=O)[O-])c2ccc(Cl)cc2)c(=O)o1 (centres undefined)	i	·	·	·	·	·	·	·
Cc1ccc(C(CCNC(C)c2cccs2)c2ccco2)cc1 (centres undefined)	i	·	36%*	i	·	·	·	·
O=C1NC(c2ccccc2)=C(c2ccc3ccccc3n2)C(c2ccccc2)N1 (centres undefined)	i	·	·	·	·	·	·	·
CCN(CC)CCN1C(=O)C(=O)/C(=C(/O)c2ccc(S(=O)(=O)N3CCOCC3)cc2)C1c1ccc(C)cc1 (centres undefined)	i	0.4	·	·	·	·	·	·
CN(C)CC(C)(C)CNC(=O)CC1C(=O)NCCN1Cc1ccc(-c2ccccc2)cc1 (centres undefined)	i	·	·	·	·	·	·	·
Cc1ccc(S(=O)(=O)N2CC=C(C(=O)NCc3ccc(F)cc3)CC2)cc1	i	0.02	·	·	·	·	·	·
Cc1ccc(/C=C/C(=O)N2CC(C)CC(C)C2)o1 (centres undefined)	i	6.2*	i	i	-7	-7	-1	-38	KCNQ2 W236L MoA=i
SMILES	KCNQ2 inh	KCNQ2 pot	Kir21 confirm	HEK293 Tl flux	CHO-K1 Tl ctr	KCNQ1 pot spec	KCNQ2 pot confirm	Kir21 spec	others
CC1CCN(C(=S)NC(=O)c2ccc(C(C)(C)C)cc2)CC1	i	7.1*	·	·	-11	-14	5.8*	-37	KCNQ2 W236L MoA=i
O=C(OCC(=O)N1CCc2ccccc21)c1ccccn1	i	0.23	·	·	·	·	·	·
O=C(NCc1ccc(Cl)cc1)C1CCCCN1S(=O)(=O)c1ccccc1 (centres undefined)	i	·	·	·	·	·	·	·
O=C(CCN1C(=O)c2ccccc2S1(=O)=O)Nc1ccc(F)c(F)c1F	i	1.5	·	·	·	·	·	·
CCc1cc(C(=O)N(CC(C)C)c2c(N)n(Cc3ccccc3)c(=O)[nH]c2=O)sc1C	i	·	·	·	·	·	·	·
O=C(NC(=S)N(Cc1ccccc1)Cc1ccccc1)c1ccccc1F	i	11*	i	218%*	110*	-1	22*	-40	KCNQ2 W236L MoA=i
CC(OC(=O)c1cccc(S(=O)(=O)N2CCCCCC2)c1)C(=O)Nc1ccc(S(N)(=O)=O)cc1 (centres undefined)	i	1.9	·	·	·	·	·	·
NCC12CC3CC(C1)CC(c1ccc(Br)cc1)(C3)C2	i	·	34%*	i	·	·	·	·
CCn1c(=O)c(C(=O)Nc2ccccc2S(N)(=O)=O)c(O)c2ccccc21	i	8*	i	i	53*	-11	11*	-41	KCNQ2 W236L MoA=i
COC(=O)CSC1=NS(=O)(=O)c2ccccc21	-7.9*	-7.9	58%*	i	·	·	·	·
CCn1c(SCC(=O)OCc2ccccc2)nnc1-c1ccco1	i	·	i	i	·	·	·	·
CCc1noc(C)c1C(=O)Nc1ccc(C(F)(F)F)cc1	i	0.47	·	·	·	·	·	·
CC(=O)Nc1ccc(NC(=O)c2nc(S(=O)(=O)Cc3ccccc3)ncc2Cl)cc1	i	·	·	·	·	·	·	·
Cc1nnc(-c2ccc(Cl)cc2)[nH]c1=O	i	0.62	·	·	·	·	·	·
COc1ccccc1CNC(=O)COC(=O)CSc1ccc(Cl)cc1	i	·	·	·	·	·	·	·
O=C(Nc1cccc(C(F)(F)F)c1)c1csc(-c2ccncc2)n1	i	0.48	·	·	·	·	·	·
CCCN1C2CCCC1CC(NC(=O)c1ccccc1Br)C2 (centres undefined)	i	·	·	·	·	·	·	·
O=C(CSCc1ccccc1)NCCc1ccc(F)cc1	i	0.15	·	·	·	·	·	·

Bioassay records as filed in PubChem BioAssay.
